# According to PubChem BioAssay AID585 (National Center for Advancing Translational Sciences (NCATS), 2007):
# Screen size: about 71,000 compounds; about 1,300 (1.8%) were called active. The entries come from a sample that favours actives as a whole. A number with no mark means an inactive call. Calls follow the shape of the full dose curve.
# Target: Beta-lactamase (Escherichia coli (strain K12)) (UniProt P00811)
# Assay: Promiscuous and Specific Inhibitors of AmpC Beta-Lactamase (assay without detergent); as to activity change, negative = inhibition: % of control where 0% means no effect
# Conditions: AmpC nitrocefin hydrolysis, absorbance 480 nm, no detergent; series mostly up to 28.7 µM; activity change, negative = inhibition: at the top concentration
# Protocol: NIH Molecular Libraries Screening Centers Network [MLSCN]
# NIH Chemical Genomics Center [NCGC]
# PI Name: Shoichet, Brian K.
# This aggregation profiling approach exploits the sensitivity of aggregate formation to detergent. Inhibition of b-lactamase is measured in the presence and absence of 0.01% Triton X-100. See Pubchem assay "Promiscuous and Specific Inhibitors of AmpC Beta-Lactamase (assay with detergent)" for related screen. Compounds that inhibit only in the absence of detergent are considered likely promiscuous aggregators.
# A screen of 1,030 compounds was performed in Brian Shoichet's lab in 96-well format. AmpC activity was measured by following the absorbance at 480 nm. Nitrocefin is a chromogenic substrate: while nitrocefin is yellow (lmax 390 nm), the product of its hydrolysis is red (lmax 486 nm, 17,000 M-1). AmpC beta lactamase was provided by Brian Shoichet and Brian Feng, UCSF.
# NCGC Assay Protocol Summary:
# 20 mM phosphate buffer, pH 7.0
# Triton X-100: No Detergent screen: 0.0001%, Detergent screen: 0.01%.
# Buffer in columns 3 and 4 as negative control (no enzyme).
# 5.3 nM AmpC in columns 1, 2, 5-48. Titration of UCSF compound 9 control (from 10 mM, then 1:2) pin-transferred to column 2. Column 1 is neutral (100% activity).
# Six uL of reagents were dispensed to 1536-well Greiner black clear bottom plates. Compounds and controls (23 nL) were transferred via Kalypsys PinTool. The plates were incubated for 15 min at room temperature, and then 2 uL of 800 uM solution of nitrocefin was added to start the reaction. The plates were immediately transferred to and read every 20 seconds for 4 min on ViewLux (Perkin-Elmer) High-throughput CCD imager using 480 nm absorbance protocol. During dispense, reagent bottles were kept submerged into 4 deg C water bath.
# Keywords: NIH Roadmap, MLSCN, MLI, MLSMR, qHTS, NCGC, AmpC Beta-Lactamase, Aggregation.
# Potency is read from the fitted curve at half-maximal effect.
# Sequence of Beta-lactamase (Escherichia coli (strain K12)) (P00811 whole entry, looked up): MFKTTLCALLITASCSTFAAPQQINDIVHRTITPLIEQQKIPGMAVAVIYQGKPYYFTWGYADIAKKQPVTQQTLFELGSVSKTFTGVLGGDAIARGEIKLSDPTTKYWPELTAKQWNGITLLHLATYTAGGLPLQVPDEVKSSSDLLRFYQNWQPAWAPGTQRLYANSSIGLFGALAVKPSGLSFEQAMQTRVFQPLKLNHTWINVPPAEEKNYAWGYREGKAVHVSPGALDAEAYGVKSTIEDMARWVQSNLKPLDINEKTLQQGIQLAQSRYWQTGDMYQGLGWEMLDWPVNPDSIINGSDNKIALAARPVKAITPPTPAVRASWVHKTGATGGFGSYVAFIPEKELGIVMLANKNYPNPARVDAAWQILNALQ
SMILES,Potency,"activity change, negative = inhibition"
CCOC(=O)N1CCC(NC(=O)CCc2cn(C)c3ccccc23)CC1,–,37.8%
Cc1cccc(CC(=O)Nc2c3c(nn2-c2cccc(Cl)c2)CS(=O)C3)c1 (configuration not stated),–,44.1%
CC1=CC(=O)C2=C(C)C[C@H](O)[C@@H]3[C@@H](OC(=O)[C@H]3C)[C@H]12,–,1.9%
COc1ccc(-c2nc(CS(=O)CC(=O)NCc3cccnc3)c(C)o2)cc1OC (configuration not stated),3.98 µM [single pt active] (active),–
COc1cccc2c(=O)n(CC(=O)N3CCCCCC3)ccc12,–,7.4%
CS(=O)(=O)N(CC(=O)N1CCN(Cc2ccc3c(c2)OCO3)CC1)c1ccc2c(c1)OCO2,–,68.3%
COc1ccc(C2CC(c3ccc(Cl)cc3Cl)Nc3nc(N)nn32)cc1OC (configuration not stated),–,133%
Cc1nc2ccc(S(=O)(=O)NC(C(=O)N3CCCCCC3)C(C)C)cc2s1 (configuration not stated),3.98 µM [single pt active] (active),–
O=C(CCCn1c(=O)[nH]c2cc(Cl)ccc2c1=O)NCCN1CCN(c2ccccc2)CC1,–,92.9%
CCOC(=O)Cc1csc(NC(=O)C(C)(C)C)n1,–,4.6%
NCC[Se][Se]CCN,–,1.6% [at 5.75 µM]
Cc1oc2nc(SCC(=O)NCc3cccnc3)nc(N)c2c1C,–,-1.9%
CC(=O)Oc1ccc2c(C)c(CC(C)O)c(=O)oc2c1 (configuration not stated),–,0.7%
O=C(O)CCCC(=O)Nc1ccccc1-n1ccnc1,–,-22.6%
C=CCNc1nnc(SCC(=O)N2CCCCC2)c2ccccc12,–,-5.9%
O=C(NCCc1ccccn1)c1ccc(COc2ccccc2)o1,–,31.1%
CCOC(=O)NCc1ccc2c(c1)OCO2,–,-7.3%
Oc1c(Cl)cc(Cl)c(Cl)c1Cc1c(O)c(Cl)cc(Cl)c1Cl,5.01 µM (active),–
C=CCOC(=O)COCCC(C)C,–,-14.9%
CCCNS(=O)(=O)c1ccc(CCC(=O)NCc2cccnc2)cc1,–,11.5%
O=C(CSc1nc2cc3c(cc2c(=O)n1CCC1=CCCCC1)OCO3)NCc1ccco1,12.6 µM (active),–
C=CCNC(=O)C1CC=CCC1C(=O)O (configuration not stated),–,-5.7%
COc1ccccc1N1CCN(C(=O)c2cc3c(-c4ccc(Cl)cc4)nn(C)c3s2)CC1,–,2.6%
O=C(NCCN1C(=O)C2C3C=CC(C3)C2C1=O)Nc1ccccn1 (configuration not stated),3.98 µM [single pt active] (active),–

SMILES,Potency,"activity change, negative = inhibition"
CCCc1cc(=O)[nH]c(SCc2ccc(C#N)cc2)n1,–,-16.6%
CC1(C)C(=O)Nc2ccccc2N1C(=O)COC(=O)Cn1cnc2ccccc2c1=O,–,14.3%
O=C(CN1C(=O)C2C3C=CC(C3)C2C1=O)NCCc1ccccc1Cl (configuration not stated),–,1.2%
Cc1ccc(OCc2nc(C#N)c(N3CCCC3)o2)cc1,–,28.1%
CCn1cc(C(=O)NCC2CCCO2)c(=O)c2cc(S(=O)(=O)N3CCCCC3)ccc21 (configuration not stated),–,94.7%
CC(C)[C@H](CO)Nc1nc(Nc2cc(N)cc(Cl)c2)c2ncn(C(C)C)c2n1,–,76.9%
C[N+]1(C)C2CC(OC(=O)C(CO)c3ccccc3)CC1[C@@H]1O[C@H]21 (some centres not stated),inactive,–
CCCc1nnc(NC(=O)CN2C(=O)c3ccccc3S2(=O)=O)s1,–,-10.1%
COC(=O)[C@H](C)NC(=O)Nc1ccc(OC(F)(F)F)cc1,–,7.1%
CN(C)c1nc(N)nc(CSc2nnnn2-c2cccc3ccccc23)n1,–,67.3%
COc1cccc(NC(=O)C2CCCN2C(=O)OCc2ccccc2)c1 (configuration not stated),–,9.3%
COC(=O)N1CCC2(CCCN(Cc3ccccc3OC)C2)CC1,–,0.4%
COc1ccc(C(=O)N(Cc2ccc(N(C)C)cc2)C2CCS(=O)(=O)C2)cc1 (configuration not stated),–,37.7%
CCOC(=O)N1CCN(C(=O)C2CC(c3ccc(F)cc3)=NO2)CC1 (configuration not stated),3.98 µM [single pt active] (active),–
CC(C)(O)[C@H]1[C@H]2OC(=O)[C@@H]1[C@]1(O)C[C@H]3O[C@]34C(=O)O[C@H]2[C@]14C,–,3.7%
N#CC1=C(N)Oc2cc(O)ccc2C1C1CCCCC1 (configuration not stated),–,-9.2%
CCOc1ccc(C(C)C)cc1S(=O)(=O)n1nc(C)cc1C,–,36.2%
CCOc1ccc(Cn2nnc(C(=O)Nc3ccc(OC)cc3OC)c2N)cc1,–,15%
O=C(Oc1cccnc1)c1cc2ccccc2oc1=O,12.6 µM (active),–
CC(C)NC(=O)N1CC[C@@]2(CCCN(C(=O)c3cccn3C)C2)C1,–,15.4%
CCOc1ccc(CN(Cc2ccco2)C(c2cccs2)c2nnnn2C(C)(C)C)cc1 (configuration not stated),–,25.1%
CC(C)(C)NC(=O)NC(=O)COC(=O)Cn1c(C(F)(F)F)nc2ccccc21,–,24%
CCOC(=O)N1CCC(NC(=O)Cc2cn(C)c3ccccc23)CC1,–,44.2%
COc1ccc(-c2nc(CS(=O)CC(=O)NCc3ccccn3)c(C)o2)cc1 (configuration not stated),1.26 µM [single pt active] (active),–

SMILES,Potency,"activity change, negative = inhibition"
O=C(NCc1ccc2c(c1)OCO2)c1cc2c(s1)CS(=O)(=O)C2,12.6 µM [single pt active] (active),–
CCOC(=O)c1cnc2sccn2c1=O,–,3.9%
COc1ccc2[nH]cc(CCNc3nc(-c4cccc(NS(C)(=O)=O)c4)nc4ccccc34)c2c1,–,-19.8%
O=C(Nc1nc2ccc(S(=O)(=O)N3CCCC3)cc2s1)C1CCCO1 (configuration not stated),–,8.8%
CCN1CCCC1CNC(=O)c1cc2c(=O)n(C)c3ccccc3c2n1C (configuration not stated),3.98 µM [single pt active] (active),–
CC1=C2C(=O)OC(c3ccoc3)C2(C)CCC1 (configuration not stated),–,-1.9%
COc1ccc(C)cc1S(=O)(=O)NC1CCCCC1,–,23.8%
Cc1cc(NS(=O)(=O)c2ccccc2)no1,3.98 µM [single pt active] (active),–
CCOC(=O)c1sc(=S)n2c1[nH]c(=O)c1ccc(C(=O)OC)cc12,12.6 µM (active),–
Cn1c(C(=O)NCCN2CCc3ccccc3C2)cc2c(=O)[nH]c3ccccc3c21,–,91.4%
Cc1ccc2nc(NC(=O)C3CCN(S(=O)(=O)c4ccc5c(c4)oc(=O)n5C)CC3)sc2c1,3.98 µM [single pt active] (active),–
CCN(CC)C(=O)CSc1nnc(-c2cccc(OC)c2)o1,–,25.2%
CC(C)(C)c1cc(C(=O)NCc2cccnc2)ccn1,–,2.5%
CN/C(=C\[N+](=O)[O-])NCCSCc1csc(CN(C)C)n1,–,-0.3% [at 12.8 µM]
CCOC(=O)N1CCC(NC(=O)c2cnn3ccccc23)CC1,3.98 µM [single pt active] (active),–
O=C(NCc1ccccn1)c1cc2ccccc2oc1=O,–,0.3%
CC(C)(Cc1c[nH]c2ccc(Cl)cc12)NCCOc1ccccc1OCC1CC1,20 µM [single pt active] (active),–
c1ccc2c(c1)OCC(CNc1ncnc3nc[nH]c13)O2 (configuration not stated),–,8.2%
CCN1CCN(Cc2c(O)ccc3c(=O)c(-c4ccc(OC)c(OC)c4)c(C(F)(F)F)oc23)CC1,–,51.9%
CC(CNC(=O)c1ccc(Br)o1)NC(=O)c1ccc(Br)o1 (configuration not stated),–,-4.4%
Nc1c(C(=O)NCc2ccccc2)nnn1Cc1cccc(Cl)c1,–,-19.5%
Cn1c(=O)[nH]c(=O)c2c1nc(CN(Cc1ccccc1)Cc1ccccc1)n2CCN1CCOCC1,–,127%
Cc1nc(C)c(C(=O)Nc2cccc(C)c2C)o1,3.98 µM [single pt active] (active),–
O=C(NCc1ccco1)c1cc(-c2cccnc2)nc2ccc(Cl)cc12,–,110%
